# Screening results as filed in PubChem.
# Hits are enriched below; roughly 19% of the tested compounds scored in any of these assays.
# TDP1 cell CPT: growth inhibition of DT40 Tdp1-/-;hTDP1 cells with camptothecin (screen for TDP1 inhibitors); chicken DT40 Tdp1-/-;hTDP1 cells + 20 nM CPT, ATP luminescence, 48 h; Potency, µM (titrated, usually from 46.2 µM), hits mostly inhibitors; 420,000 compounds, 12% hits; AID 686979; also: nearly all actives have a fitted effect of over 55% in size
#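 Chicken DT40 Tdp1-/- cells stably complemented with human TDP1 were seeded at 400 cells/well in medium containing 20 nM camptothecin, exposed to pin-transferred compounds, and grown at 37 °C for at least 48 hr. Viability was read as ATP luminescence.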
# HT1080NT lethal: kills 2HG-producing HT-1080-NT fibrosarcoma cells. AID 686970. HT-1080-NT fibrosarcoma viability, CellTiter-Glo ATP luminescence, 48 h. Potency, µM (series often up to 46.1 µM), most hits filed as cytotoxic. 360,000 compounds, 1.6% hits;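 also: NT is the 2HG producing partner of a matched IDH1 knockdown line; nearly all actives have a fitted effect of over 55% in size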
#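 Toxicity toward the 2HG-producing NT line was scored as %Activity, normalised to DMSO and no-cell wells, from CellTiter-Glo luminescence after 48 hours' treatment.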
# TDP1 cell noCPT: qHTS for Inhibitors of human tyrosyl-DNA phosphodiesterase 1 (TDP1): qHTS in cells in absence of CPT; Potency, µM (doses to about 46.2 µM), usual class: inhibitors; AID 686978, 2013; DT40 Tdp1-/- hTDP1 cells, no CPT, ATP luminescence, 48 h; 420,000 compounds, 15% hits; also: nearly all actives have a fitted effect of over 55% in size
#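 Seeded 400 DT40-hTDP1 cells/well (vehicle DMSO, no 20 nM CPT); pinned compounds; ≥48 hr at 37 °C; CellTiter-Glo luminescence as viability measure.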
# HT1080 IDH1KD tx: HT-1080 IDH1 knockdown cell toxicity (counter line). Potency, µM (titrated, usually from 46.1 µM), usual class: cytotoxic. AID 686971. 360,000 compounds, 2% hits. HT-1080 IDH1 knockdown viability, ATP luminescence, 48 h
#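 Using the IDH1-knockdown HT-1080 line run in the same batch and compound series as the NT line, viability after 48 h at 37 °C was determined by CellTiter-Glo luminescence and expressed as % activity.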
# IL1B secr inh: inhibitors of inflammasome signaling (IL-1 beta secretion); THP-1 LPS/ATP IL-1B secretion, AlphaLISA, 16 h; active compounds read low; activity change, % at 57.5 µM; 360,000 compounds, 4.7% hits; AID 743279; in the data active = activity change below about -50%; inconclusive = mostly about -30% to -49%
#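 Secreted IL-1B measured by AlphaLISA bead assay after 16 h compound exposure of THP-1 cells; compounds (final up to 57.5 uM) added 1 h before LPS (250 ng/mL) and ATP (1.25 mM) stimulation; lower signal means less secretion.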
# Numbers stand for hits; – = inactive; ? = inconclusive; · = not tested or not shown; [ ] = another dose, or the depositor's remark. Unless noted, calls follow the shape of the dose curve; as a rule, active = well fitted curve in the direction sought with a large enough effect; inconclusive = small, poorly fitted or top-dose-only effect, or another doubt; inactive = no such curve, though single readings can be large; an effect the other way counts as inactive or inconclusive.
SMILES,TDP1 cell CPT,HT1080NT lethal,TDP1 cell noCPT,HT1080 IDH1KD tx,IL1B secr inh
O=c1c2ccccc2sn1-c1cccc(Cl)c1,1.8µM,–,2.3µM,?,-102
Cc1c(C(=O)OC2CCC(C)CC2)[nH]c2c1C(=O)CC(c1ccc(N(C)C)cc1)C2 (centres undefined),–,·,–,·,·
COc1ccccc1NC(=S)N1CCN(c2nc(-c3ccccc3)cs2)CC1,18µM,–,16µM,–,–
COc1ccc(NC(=O)c2ccc(C)cc2Cl)c([N+](=O)[O-])c1,–,?,–,–[9.24 µM],–
COc1ccc(N2CCN(C(CNC(=O)c3ccc(OC)c(OC)c3)c3cccnc3)CC2)cc1 (centres undefined),–,·,?,·,·
CNc1ccc(Br)cc(C(=O)/C=C/c2ccc3c(c2)OCO3)c1=O,18µM,?,18µM,?,-100
CSc1ccc(CCNc2ncnc3onc(-c4ccc(Cl)cc4)c23)cc1,16µM,·,10µM,·,·
CSc1nnc2c(n1)[nH]c1c(C)cccc12,?,–,?,–,–
Cc1cc(C(=O)NNC(=O)c2ccccc2F)c2ccccc2n1,–,–,–,–,–
O=C(COc1ccc(Br)cc1)N1CCN(c2ccc([N+](=O)[O-])c(N3CCCCC3)c2)CC1,?,–,21µM,–,–
COC(=O)c1cc2c(n1S(=O)(=O)c1ccc(C)cc1)C(=O)C(=O)c1[nH]cc(C(=O)OCc3ccccc3)c1-2,0.82µM,9.2µM,1.6µM,3.7µM,-85
CN(C)CCCN(C(=O)c1nc2ccccc2s1)c1nc2ccc(F)cc2s1,3.7µM,–,5.8µM,–,–
CC1CCN(CCCN2C(=O)C3C(C(=O)Nc4ccc(Cl)cc4)C4C=CC3(O4)C2C(=O)NC2CCCCC2)CC1 (centres undefined),–,–,?,–,–
Cc1nn(C)c(C)c1S(=O)(=O)N(CC(=O)NCCCOC(C)C)c1ccc(C(C)C)cc1,–,–,?,–,–
COc1ccc(C=O)cc1C1=CC(=O)C[C@H](c2ccc(Cl)cc2)C1,?,?,?,?,–
Oc1cccc(C(Nc2nccs2)c2ccc3cccnc3c2O)c1 (centres undefined),3.66µM,29.1µM,4.61µM,18.4µM,-106.9
O=C(Nc1ccc(F)cc1)c1nc(SCc2ccccc2F)ncc1Cl,–,·,–,·,·
COc1ccccc1C1CC(=O)Oc2c(C(C)C)ccc(C)c21 (centres undefined),–,–,–,–,–
CC(=O)Nc1ccc(NC(=O)c2cc(-c3ccccc3)nc3ccccc23)cc1,?,–,12µM,–,–
Cc1cc(C)cc(NC(=O)CCc2c(C)nc3c(c2C)c(=O)n(C)c(=O)n3C)c1,?,·,16.4µM,·,·
O=C(NC(=S)Nc1cccc(Cl)c1N1CCCCC1)c1ccco1,?,11µM,?,?,–
CNC(=O)CN(C)S(=O)(=O)c1ccc(F)cc1,–,–,–,–,–
O=C(COc1ccc(Cl)c2cccnc12)N1CCOCC1,–,–[9.24 µM],–,–,–
N#CCC(=O)N/N=C/c1cn(Cc2cccc3ccccc23)c2ccccc12,5.2µM,?,3.7µM,10µM,–
COc1ccc(OCC(=O)Nc2cc(-c3ccccc3F)nn2-c2ccccc2)cc1,–,·,–,·,·
SMILES,TDP1 cell CPT,HT1080NT lethal,TDP1 cell noCPT,HT1080 IDH1KD tx,IL1B secr inh
Cc1c(C(=O)N2c3ccccc3Sc3ccccc32)cccc1[N+](=O)[O-],?,–,26µM,–,–
CC(=O)Nc1cccc(-c2ccnc3c2CC(C(=O)Nc2cccc(N(C)C)c2)O3)c1 (centres undefined),13µM,?,10µM,?,–
Cc1cccc(CNc2nc(-c3ccoc3)nc3ccccc23)c1,?,·,21µM,·,·
COc1ccc(C)cc1NC(=O)C(Cc1ccccc1)NS(=O)(=O)c1cccs1 (centres undefined),18µM,·,?,·,·
Cc1ccc(S(=O)(=O)N/N=C/c2c(F)cccc2Cl)cc1,16.4µM,–,?,–,–
CCN(CCN(C)C)C(=O)C1CCN(S(=O)(=O)c2c(C)noc2/C=C/c2ccccc2F)CC1,2.9µM,–,4.6µM,–,–
Cc1ccc(-c2cc(C(=O)N3CCN(c4ncccn4)CC3)c3ccccc3n2)cc1,?,?,16.4µM,?,–
CN(Cc1ccccc1N1CCCC1)C(=O)c1cc2cc(Cl)ccc2o1,12µM,–[9.24 µM],–,–,–
COc1ccc(NC(=O)C2=C(C)Nc3c(C(=O)Nc4ccc(C)cc4)cnn3C2c2cc(OC)ccc2OC)cc1 (centres undefined),–,·,?,·,·
COC(=O)/C=C/C(=O)Nc1cccc(C(F)(F)F)c1,9.2µM,–,14.6µM,–,-104.0
CC1=NN(C(=O)c2ccco2)C(O)(c2ccccc2)C1 (centres undefined),1µM,–,0.92µM,–,–
CSc1nc(Nc2ccc(C)cc2)c(C#N)c(-c2ccccc2)n1,–,·,–,·,·
CCCc1c(C(=O)Nc2ccc(OC)cc2)cnn1-c1ccccc1,–,–,?,–,–
COC(=O)[C@]12CCCCC=C1N(Cc1ccc3c(c1)OCO3)C(=O)[C@H](CC(=O)NCCC(C)C)C2,?,–,?,–,?
COc1ccc2[nH]c3c(c2c1)CCN1C(=O)N([C@@H](C)C(=O)NCc2ccc(F)cc2)C(=O)[C@]31C,–,–,?,–,–
O=C(NNC(=S)NC(=O)c1cccnc1)c1ccc(F)cc1,–,–,?,–,–
N#CCCN(C(=O)COC(=O)c1ccc(CNS(=O)(=O)c2ccc(F)c(Cl)c2)cc1)c1ccc(F)cc1,–,?,?,–,–
Cc1cccc(N(Cc2ccccc2)C(=O)c2ccccc2S(C)(=O)=O)c1,?,–,?,–,–
O=C(Nc1ccc(Br)cc1)C1CCN(c2cnccn2)CC1,?,–,?,?,–
Cc1cccc(N2CCN(c3nc4ccccc4c4nnc(C)n34)CC2)c1C,13µM,·,12µM,·,·
NCC1CCN(c2nc3ccccc3c3c2CCCC3)CC1,21µM,–,12µM,?,-95
